Test results as given in ChEMBL document CHEMBL4513216, “Probing the Open Global Health Chemical Diversity Library for Multistage-Active Starting Points for Next-Generation Antimalarials” (ACS Infect Dis, 2020).
Hit rate of the full screen: of about 68,000 compounds, about 2,700 (4%) showed an effect of 50% or more. The list comes from a sample in which strong results are over-represented; it also holds similar structures and randomly drawn compounds.

The compounds below were run on Plasmodium berghei (assay: Screen against P. berghei liver stage (PbLuc), transformed with Luciferase, at 2uM). Details: tested at 2 uM.
Format: functional, HepG2

Going from `CC(=O)N(C)Cc1ccccc1NCc1c(C)noc1C` to `CCN(CC)Cc1ccccc1NCc1c(C)noc1C`, the INHIBITION rises from 47.68% to 71.91%.

Compared with `Cc1noc(C)c1CNS(=O)(=O)N(C)Cc1ccccc1Br`, `CCOc1ccc(S(=O)(=O)N(C)Cc2cnn(CC)c2)cc1` is higher in INHIBITION: -45.67% for the first, -44.7% for the second.

Going from `O=C(Cc1csc(-c2ccco2)n1)N1CCN(c2nccs2)CC1` to `O=C(Nc1cc(-c2ccccc2)on1)N1CCN(CCO)CC1`, the INHIBITION rises from 4.89% to 45.19%.

Going from `CC(C)(C)CC(NC(=O)N1CCC(C(N)=O)CC1)C(F)(F)F` (stereo unspecified) to `COC(=O)C1CCN(C(=O)Cn2nc(C)nc2-c2ccccc2)CC1`, the INHIBITION rises from 4.34% to 50.32%.

First: CC(=O)N[C@@H](C)C(=O)NCc1cccnc1Oc1ccccc1F
Second: Cc1ccccc1-c1noc(CNc2ccc(F)cc2OCCO)n1
The INHIBITION of the first is lower: -66.28% for the first, 20.77% for the second.

Going from `c1cncc(-c2noc(CN3CCCC3Cn3cccn3)n2)c1` (stereo unspecified) to `O=C(Nc1cc(-c2ccccc2)on1)N1CC[C@H](O)C1`, the INHIBITION falls from 5.59% to -9.71%.

Compared with `CCC(=O)NC1CCCN(C(=O)Nc2cc(-c3ccccc3)on2)C1` (stereo unspecified), `Cc1nc(-c2ccccc2)n(CC(=O)NC2CCCC2)n1` is lower in INHIBITION: 80.45% for the first, 37.68% for the second.

First: Cc1ccc(CN2CCCC3(CCCCN3S(C)(=O)=O)C2)s1 (stereo unspecified)
Second: Cc1ccc(CN2CCCC3(CCCN3S(C)(=O)=O)C2)s1 (stereo unspecified)
The INHIBITION of the first is lower: -40.37% for the first, 51.26% for the second.

Going from `Cc1ccc(CN2CCC3(CCCN3S(C)(=O)=O)CC2)s1` to `CN1CCc2[nH]cnc2C12CCN(Cc1ccc(S(C)(=O)=O)cc1)CC2`, the INHIBITION rises from -26.46% to 18.54%.

Going from `Cc1ccc(CNCc2nnc3n2CCCC3C(F)(F)F)s1` (stereo unspecified) to `Cc1cccc(CNC[C@H]2Cn3ccnc3CO2)n1`, the INHIBITION rises from -73.29% to 9.42%.

Compared with `OC1(CN2CCC(Cc3ncccn3)CC2)CCCCC1`, `Cn1ccc(CN2CCC(CC(=O)NC3CCCC3)CC2)cc1=O` is lower in INHIBITION: -9.61% for the first, -17.37% for the second.

Compared with `CCOc1cccnc1C(=O)N1CC=C(c2ccc(O)cc2)CC1`, `COc1ncc(-c2ccc(O)cc2)c(OC)n1` is higher in INHIBITION: 7.46% for the first, 24.44% for the second.

First: Cn1ccc(CN2CCC(NC(=O)C3CCCCC3)CC2)cc1=O
Second: Cn1ccc(CN2CCC(NC(=O)NC3CCCCC3)CC2)cc1=O
The INHIBITION of the first is lower: -24.26% for the first, 54.85% for the second.

Going from `Cc1nc(COc2ccc(CNCCn3cccn3)cc2)cs1` to `CCNc1nc2c(s1)C(=O)CN(C(=O)NCCc1ccccc1)C2`, the INHIBITION rises from 12.01% to 12.31%.

First: COC(=O)C1CCN(C(=O)Cn2ccc(-c3ccccc3)n2)CC1
Second: O=C(CN1CCOC1=O)N1CCC2(CCc3ccccc32)CC1
The INHIBITION of the first is lower: -7.16% for the first, 55.36% for the second.

Going from `Cc1nc(-c2ccsc2)ccc1C(=O)NCCN1CCOCC1` to `Cc1nc(-c2ccsc2)ccc1C(=O)NCCCN1CCOCC1`, the INHIBITION falls from 13% to -10.47%.

First: Cc1nc(-c2ccsc2)ccc1C(=O)NC(C)CN1CCOCC1 (stereo unspecified)
Second: CCOC(=O)C(C)Nc1ccc(CCN2CCOCC2)cc1 (stereo unspecified)
The INHIBITION of the first is higher: 50.75% for the first, -48.91% for the second.

Compared with `CC(C)CN1CC[C@@H]2[C@H](CC1)N(S(C)(=O)=O)CCS2(=O)=O`, `CC(C)NC(=O)C1CCc2nnc(CNC(=O)C3CC3)n21` (stereo unspecified) is higher in INHIBITION: 30.95% for the first, 52.23% for the second.

Going from `Cc1noc(C)c1CN1CC[C@H]2OCC[C@@]2(C(=O)NC2CCCC2)C1` to `Cc1noc(C)c1CN1C(=O)[C@@H]2CC[C@H]1CN(C(=O)c1cscn1)C2`, the INHIBITION falls from -6.61% to -13.89%.

Going from `Cc1cc(N(C)C)nc(C2COCCN2Cc2csc(C)n2)n1` (stereo unspecified) to `CNc1cc(C)nc(C2COCCN2Cc2csc(C)n2)n1` (stereo unspecified), the INHIBITION rises from -27.45% to 52.03%.

Going from `CNc1cc(C)nc(C2COCCN2CCc2ccccc2)n1` (stereo unspecified) to `CN(C)C(=O)[C@H]1C[C@H]2CN(CCc3ccccc3)C[C@@H]1O2`, the INHIBITION rises from -3.96% to 28.38%.

First: CNc1nc2c(s1)C(=O)CN(C(=O)NCc1ccccc1)C2
Second: CCNc1nc2c(s1)C(=O)CN(C(=O)NCc1ccccc1)C2
The INHIBITION of the first is lower: 16.51% for the first, 52.01% for the second.

Going from `COCCN1C[C@@H]2CC[C@H]1CN(Cc1ccc3ccccc3n1)C2` to `COCCN1C[C@@H]2CC[C@H]1CN(Cc1nc3ccccc3n1C)C2`, the INHIBITION falls from 50.32% to 20.14%.

Going from `COCCN1C[C@@H]2CC[C@H]1CN(Cc1cc(=O)c3cc(C)ccc3[nH]1)C2` to `Cc1ccc(N2C(=O)N[C@@H]3CCN(C(=O)C4CC4)[C@@H]3C2=O)cc1`, the INHIBITION rises from -23.58% to 56.76%.

First: O=C(NCc1cccnc1)c1nc2c(s1)CCCN2C(=O)C1CC1
Second: CC(C)NC(=O)C1CCc2nnc(CNC(=O)c3cccnc3)n21 (stereo unspecified)
The INHIBITION of the first is lower: 26.76% for the first, 37.62% for the second.

Compared with `CCCOCC(=O)NS(=O)(=O)c1ccc2c(c1)OCCCO2`, `COCCCC(=O)NS(=O)(=O)c1ccc2c(c1)OCCCO2` is higher in INHIBITION: -16.42% for the first, 54.85% for the second.

Compared with `CC(C)(C)C(=O)NCCC(=O)NC(C)(C)c1ccc2c(c1)OCCO2`, `CC(C)(C)C(=O)NCCC(=O)NS(=O)(=O)c1ccc2c(c1)OCCO2` is higher in INHIBITION: -93.39% for the first, 73.37% for the second.

Compared with `CSCCC(=O)NS(=O)(=O)c1ccc2c(c1)OCCO2`, `CC(C)CC(=O)NS(=O)(=O)c1ccc2c(c1)OCCCO2` is lower in INHIBITION: -14.75% for the first, -32.2% for the second.

First: COCCn1ccc(NC(=O)Nc2ccccn2)n1
Second: COCC1CN(C(=O)Cc2ccccn2)Cc2ncnn2C1 (stereo unspecified)
The INHIBITION of the first is higher: -48.53% for the first, -54.16% for the second.

First: O=C1N(Cc2ccc(F)c(F)c2)CCCC1(O)CNCc1cccnc1 (stereo unspecified)
Second: Cc1occc1C(=O)N1CCC2(CCN(Cc3ccccn3)C2=O)C1 (stereo unspecified)
The INHIBITION of the first is lower: -0.06% for the first, 49.25% for the second.

Going from `CCOc1cc2c(cc1CNC(Cc1cccs1)c1nccs1)OCO2` (stereo unspecified) to `O=C(CCc1cccs1)Nc1ccnn1C1CCS(=O)(=O)C1` (stereo unspecified), the INHIBITION rises from -52.9% to -28.15%.

Going from `CC(C)NC(=O)C1CCc2nnc(CNC(=O)c3ccc(Cl)cc3Cl)n21` (stereo unspecified) to `CCC(C)[C@H](NC(=O)c1ccc(F)cc1-n1cnnn1)C(=O)OC` (stereo partly specified), the INHIBITION rises from 5.75% to 24.67%.

Compared with `COc1ncccc1CNC1CCc2c(ccc(=O)n2CC2CC2)C1` (stereo unspecified), `COc1ccc(CN2CCC[C@@H]3CN(C(=O)c4ccco4)C[C@@H]32)cc1` is lower in INHIBITION: 24.04% for the first, -24.31% for the second.

Compared with `O=C([C@H]1C[C@H]2OCC[C@H]2N(Cc2ccccc2F)C1)N1CCCCO1`, `Cc1ccc(CN2CCC[C@@H]3CN(C(=O)c4ccco4)C[C@@H]32)o1` is higher in INHIBITION: 29.33% for the first, 50.17% for the second.

Going from `CN(C)Cc1nnc2n1CCN(Cc1ccccn1)CC2` to `O=C(O)[C@]12CCCN(Cc3ccsc3)C[C@H]1CN(c1ccccn1)C2`, the INHIBITION rises from -16.67% to 27.73%.

First: Cc1cccc(CCC(=O)Nc2ccnn2C2CCS(=O)(=O)C2)c1 (stereo unspecified)
Second: O=C(CCc1ccsc1)Nc1ccnn1C1CCS(=O)(=O)C1 (stereo unspecified)
The INHIBITION of the first is higher: 62.13% for the first, -38.89% for the second.

First: O=C(NCCC1COc2ccccc2O1)c1ccc(N2CC(O)C2)nc1 (stereo unspecified)
Second: O=C(O)[C@]12CCCN(Cc3ccccc3)C[C@H]1CN(c1ncccn1)C2
The INHIBITION of the first is higher: 13.19% for the first, -0.75% for the second.

First: O=C1N[C@@H]2CCN(C(=O)C3CC3)[C@@H]2C(=O)N1c1ccc(F)cc1
Second: Cc1ccc(N2C(=O)N[C@@H]3CCN(C(=O)C4CCCC4)[C@@H]3C2=O)cc1
The INHIBITION of the first is higher: 34.24% for the first, -28.91% for the second.

Compared with `COc1ccc(-c2nnc(SCC(=O)NCC(C)C)[nH]2)c(OC)c1`, `COc1ccc(-c2nnc(SC(C)C(=O)NCC(C)C)[nH]2)c(OC)c1` (stereo unspecified) is higher in INHIBITION: -8.24% for the first, 59.18% for the second.

Compared with `COc1ccc(-c2nnc(SC(C)C(=O)NC(C)(C)C)[nH]2)c(OC)c1` (stereo unspecified), `CCn1nc(C)c(CNC(=O)c2cn(CC3CCCO3)nn2)c1C` (stereo unspecified) is higher in INHIBITION: -42.16% for the first, -32.59% for the second.

Compared with `Cc1ccc([C@@H]2CN(C(=O)c3csc(C)n3)C[C@H]2NC(=O)C2CC2)cc1`, `Cc1ccc([C@@H]2CN(C(=O)c3ccsc3)C[C@H]2NC(=O)C2CC2)cc1` is higher in INHIBITION: -67.56% for the first, 50.57% for the second.

Compared with `Cc1ccc([C@@H]2CN(C(=O)c3cc[nH]c3)C[C@H]2NC(=O)C2CC2)cc1`, `CC(=O)N1C[C@H]2CCCN(Cc3ccc(C)o3)[C@H]2C1` is lower in INHIBITION: -12.67% for the first, -41.73% for the second.

Compared with `CC(NC(=O)NCCN1CCCC1)c1nncn1C` (stereo unspecified), `CCCS(=O)(=O)NCc1nc(C)cc(N2CCCC2)n1` is lower in INHIBITION: 21.83% for the first, 15.84% for the second.

Going from `CC(C)c1ccc(C(N)c2cccs2)cc1` (stereo unspecified) to `O=C(O)CN1CCC2(CCc3ccccc32)CC1`, the INHIBITION rises from -61.99% to -2.19%.

Going from `CCS(=O)(=O)NCc1nc(C)cc(N2CCCC2)n1` to `CCS(=O)(=O)NCc1nc(C)cc(N2CCCCC2)n1`, the INHIBITION falls from 53.61% to 19.12%.

Compared with `CCN1CC2(CCN(CC3CCCO3)CC2)OC1=O` (stereo unspecified), `CCN1CC2(CCN(CC3COCCO3)CC2)OC1=O` (stereo unspecified) is higher in INHIBITION: 6.85% for the first, 65.1% for the second.

First: O=C1OC2(CCN(CC3CCCO3)CC2)CN1CCc1ccccc1 (stereo unspecified)
Second: O=C1OC2(CCNCC2)CN1CC(=O)N1CCCC1c1nccs1 (stereo unspecified)
The INHIBITION of the first is lower: -38.59% for the first, 3.62% for the second.

First: O=C(c1ccc2c(c1)COC2)N1CCCC(n2cncn2)C1 (stereo unspecified)
Second: O=C(CC1COCCN1)N1CCCN(C2Cc3ccccc3C2)CC1 (stereo unspecified)
The INHIBITION of the first is lower: -45.72% for the first, 46.02% for the second.

Going from `O=C(CN1C(=O)CCNC1=O)N1CCC2(CCc3ccccc32)CC1` to `O=C(CC1COCCN1)N1CCC2(CCc3ccccc32)CC1` (stereo unspecified), the INHIBITION rises from 12.3% to 50.32%.

Going from `O=C(CC1COCCN1)N1CCC(N2CCc3ccccc3C2)CC1` (stereo unspecified) to `O=C(O)[C@]12CCCN(Cc3ccsc3)C[C@H]1CN(c1ncccn1)C2`, the INHIBITION rises from -3.38% to 53.55%.

`CCCC(=O)N(CCCN1CCOCC1)c1nc2c(C)c(C)ccc2s1` gave an INHIBITION of -3.67%.
